Test results from PubChem BioAssay.
“And” between values parts separate entries of the source, which are not always exact repeats. Identical values can stand only once. The source made the active and inactive calls.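 How the source made its calls, unless noted: active means normalized viability below 100% at a tested concentration; inactive means the rest.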

What was measured:
[1] = Cy5 fluorescence interference with SSB-bound oligo, artefact control for HCV NS3 helicase inhibitor project, biochemical, NIH Clinical Collection, E. coli SSB (AID 743268; call rule not given here)
[2] = tested on: Hepatitis C virus NS3 helicase; assay: HCV NS3 helicase inhibitors, primary screen, biochemical, fluorescence polarization, NIH Clinical Collection (AID 743270; call rule not given here); conditions: NS3 helicase binding to Cy5-dT15 DNA, stronger effect = higher value, concentration not given here
[3] = target: Single-stranded DNA-binding protein (Escherichia coli (strain K12)) (UniProt P0AGE0); assay: E. coli SSB displacement from DNA, counter-screen for HCV NS3 helicase inhibitor project, biochemical, fluorescence polarization, NIH Clinical Collection (AID 743271; in the data active means inhibition above about 28%); conditions: stronger effect = higher value, concentration not given here
[4] = fluorescence interference in NS3h assay format, artefact control for HCV NS3 helicase inhibitor project, biochemical, NIH Clinical Collection (AID 743272; call rule not given here;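 further: HCV NS3 helicase with a Cy5 labelled single stranded DNA probe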); conditions: fluorescence interference counterscreen, stronger effect = lower value
[5] = target: 6-phosphogluconate dehydrogenase, decarboxylating (Homo sapiens) (UniProt P52209); assay: 6PGD enzyme inhibitors, primary screen, biochemical, human, recombinant enzyme, NADPH absorbance (AID 1159550;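 active means at least 20% inhibition of 6-phosphogluconate dehydrogenase activity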); conditions: recombinant 6PGD, NADPH absorbance 341 nm; at 10 µM; stronger effect = higher value
[6] = modulation of C. elegans fzo-1 (AID 1259413; call rule not given here;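 further: fzo-1 mutant C. elegans worms in liquid wells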); conditions: C. elegans fzo-1 modulator screen, mean read-out; stronger effect = higher value
[7] = differential killing of epithelial or mesenchymal cells, primary screen, imaging, PC-3E GFP, TEM4-18 mCherry, co-culture (AID 1345086;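 active means compounds killing one labelled cell type while sparing the other, by normalised counts and ratio limits, not self-fluorescent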;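 on all read-outs here: cells exposed to compound for 72 h before imaging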;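 on red/green cell ratio (normalised): normalised mesenchymal count divided by normalised epithelial count so high means epithelial killing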); conditions: imaging cell counts, at 1 µM; for red/green cell ratio (normalised): actives lie on both sides, counts scaled to control wells, 1 = unselective
[8] = ovarian cancer cell viability with rucaparib, profiling panel, oncology-focused library, rucaparib conditional (AID 1508598); conditions: patient-derived ovarian cancer cells, CellTiter-Glo viability, 144 h, stronger effect = lower value
[9] = target: NAD(+) hydrolase SARM1 (Homo sapiens) (UniProt Q6SZW1); assay: SARM1 TIR NADase inhibitors, cell lysate, NAD-Glo luminescence (AID 1508614;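 active means compound whose remaining NAD level is above about 45 nM, limit read from the data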); conditions: SAM-TIR HEK293T lysate NADase, at 1 µM, stronger effect = higher value
[10] = target: Mitogen-activated protein kinase 7 (Homo sapiens) (UniProt Q13164); assay: ERK5 transactivation activators in reporter cells, primary screen, cell-based, HTS (AID 1508626;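 active means luciferase signal above three times the same-plate solvent-only control wells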;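 further: luciferase driven by Gal4-ERK5 fusion binding five Gal4 sites before minimal TATA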); conditions: HeLa Gal4-ERK5 transactivation, 18 h, at 5 µM, stronger effect = higher value
[11] = viability rescue of complex I mutant cybrids, primary screen, cell-based, galactose medium, ATP luminescence (AID 1645843;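 active means z-score of at least 1.8 in each of two replicates, scored against plate mean and spread of sample wells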;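 further: positive z means more ATP and so rescue of galactose-driven cybrid death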); conditions: complex I mutant cybrid cells, 72 h, stronger effect = higher value
F380Y = assay: modulators of BK channel variants, profiling panel, selectivity assay, cell-based, U2OS BacMam, thallium flux, beta subunits (AID 1259406;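 active means thallium flux through the channel raised or lowered by more than 3 SD from vehicle-only wells, actives on both sides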;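 further: initial slope of Thallos dye fluorescence rise after thallium is added; log ratio against the mean of 0.3% DMSO vehicle wells on the same plate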); conditions: at 30 µM
F380Y/beta2Delta = assay: as above; conditions: at 30 µM
[12] = target: Calcium-activated potassium channel subunit alpha-1 (Homo sapiens) + Leucine-rich repeat-containing protein 26 (Homo sapiens) (UniProt Q12791+Q2I0M4); assay: as above; conditions: F380Y/Slo1WT/gamma1, at 30 µM
R275C = assay: as above; conditions: at 30 µM
R275C/beta1 = assay: as above; conditions: at 30 µM
R275C/beta2Delta = assay: as above; conditions: at 30 µM
[13] = liver-stage malaria parasite growth inhibition, primary screen, cell-based, HepG2, luciferase luminescence, HepG2 viability (AID 624349; in the data active means parasite load remaining mostly below about 12%, no sharp cut-off; inactive means mostly above about 10%;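 further: 100% = mean of DMSO negative control wells on the same plate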); conditions: P. berghei liver stage in HepG2, luciferase luminescence, concentration not given here; parasite load remaining: stronger effect = lower value; viability: measured here: HepG2 viability without parasites
[14] = sensitizers of A549 cells to miR-34 induction, primary screen, imaging, A549 dox-inducible miR-34, nuclei and caspase counts (AID 1347080;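 active means compounds whose cell count with miR-34 switched on is under 0.7 times the count with it off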); conditions: A549 miR-34 inducible, Hoechst nuclei count, 48 h
[15] = survival rescue of mitochondrial mutant cells in low glucose, primary screen, MELAS cybrids, Rieske KO mouse fibroblasts, CellTiter-Glo (AID 1508586;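 active means mean z-score across replicates of 1.96 or higher in either the MELAS or the Rieske mutant cell line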;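 further: z relative to plate mean and SD of compound and empty wells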)
[16] = measured here: epithelial PC-3E GFP cell survival
[17] = measured here: mesenchymal TEM4-18 mCherry cell survival
[18] = MELAS cybrid survival, CellTiter-Glo 48 h, stronger effect = higher value
[19] = Rieske KO mouse fibroblast survival, CellTiter-Glo 72 h

Chain of NAD(+) hydrolase SARM1 (Homo sapiens) (Q6SZW1 whole entry, looked up, the tested form may be a part): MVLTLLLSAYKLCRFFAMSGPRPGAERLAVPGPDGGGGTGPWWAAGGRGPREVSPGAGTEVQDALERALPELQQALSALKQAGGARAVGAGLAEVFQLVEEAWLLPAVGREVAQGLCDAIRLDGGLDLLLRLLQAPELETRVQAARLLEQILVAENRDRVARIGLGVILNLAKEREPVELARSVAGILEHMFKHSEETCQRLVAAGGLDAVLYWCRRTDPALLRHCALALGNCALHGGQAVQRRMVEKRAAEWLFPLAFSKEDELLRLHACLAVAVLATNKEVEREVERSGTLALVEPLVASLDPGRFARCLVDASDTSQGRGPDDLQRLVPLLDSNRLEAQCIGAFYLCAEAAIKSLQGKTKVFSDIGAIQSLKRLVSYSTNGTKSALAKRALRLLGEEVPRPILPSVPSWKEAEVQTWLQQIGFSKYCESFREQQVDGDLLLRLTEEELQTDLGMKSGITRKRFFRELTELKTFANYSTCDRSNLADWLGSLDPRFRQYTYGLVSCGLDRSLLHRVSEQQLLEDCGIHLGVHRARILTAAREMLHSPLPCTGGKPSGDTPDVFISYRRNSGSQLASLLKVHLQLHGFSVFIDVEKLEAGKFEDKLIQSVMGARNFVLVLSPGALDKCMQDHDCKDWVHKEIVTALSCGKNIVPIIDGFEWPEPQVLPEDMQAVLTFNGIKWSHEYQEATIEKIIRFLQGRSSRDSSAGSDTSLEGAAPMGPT
Chain of 6-phosphogluconate dehydrogenase, decarboxylating (Homo sapiens) (P52209 whole entry, looked up): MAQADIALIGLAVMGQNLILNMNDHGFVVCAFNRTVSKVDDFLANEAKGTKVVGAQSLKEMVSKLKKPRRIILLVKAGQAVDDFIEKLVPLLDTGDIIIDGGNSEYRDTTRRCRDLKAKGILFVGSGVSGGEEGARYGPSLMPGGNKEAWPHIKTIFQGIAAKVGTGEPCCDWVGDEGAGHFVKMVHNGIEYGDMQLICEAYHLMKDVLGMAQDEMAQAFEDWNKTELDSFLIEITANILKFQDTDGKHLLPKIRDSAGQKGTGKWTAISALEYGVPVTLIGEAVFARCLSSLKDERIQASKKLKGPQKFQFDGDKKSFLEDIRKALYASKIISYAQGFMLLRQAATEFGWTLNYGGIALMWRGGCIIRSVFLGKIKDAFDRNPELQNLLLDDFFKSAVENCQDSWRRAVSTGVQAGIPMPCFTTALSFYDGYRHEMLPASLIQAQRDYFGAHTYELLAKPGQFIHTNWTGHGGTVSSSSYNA
Chain of Mitogen-activated protein kinase 7 (Homo sapiens) (Q13164 whole entry, looked up, the tested form may be a part): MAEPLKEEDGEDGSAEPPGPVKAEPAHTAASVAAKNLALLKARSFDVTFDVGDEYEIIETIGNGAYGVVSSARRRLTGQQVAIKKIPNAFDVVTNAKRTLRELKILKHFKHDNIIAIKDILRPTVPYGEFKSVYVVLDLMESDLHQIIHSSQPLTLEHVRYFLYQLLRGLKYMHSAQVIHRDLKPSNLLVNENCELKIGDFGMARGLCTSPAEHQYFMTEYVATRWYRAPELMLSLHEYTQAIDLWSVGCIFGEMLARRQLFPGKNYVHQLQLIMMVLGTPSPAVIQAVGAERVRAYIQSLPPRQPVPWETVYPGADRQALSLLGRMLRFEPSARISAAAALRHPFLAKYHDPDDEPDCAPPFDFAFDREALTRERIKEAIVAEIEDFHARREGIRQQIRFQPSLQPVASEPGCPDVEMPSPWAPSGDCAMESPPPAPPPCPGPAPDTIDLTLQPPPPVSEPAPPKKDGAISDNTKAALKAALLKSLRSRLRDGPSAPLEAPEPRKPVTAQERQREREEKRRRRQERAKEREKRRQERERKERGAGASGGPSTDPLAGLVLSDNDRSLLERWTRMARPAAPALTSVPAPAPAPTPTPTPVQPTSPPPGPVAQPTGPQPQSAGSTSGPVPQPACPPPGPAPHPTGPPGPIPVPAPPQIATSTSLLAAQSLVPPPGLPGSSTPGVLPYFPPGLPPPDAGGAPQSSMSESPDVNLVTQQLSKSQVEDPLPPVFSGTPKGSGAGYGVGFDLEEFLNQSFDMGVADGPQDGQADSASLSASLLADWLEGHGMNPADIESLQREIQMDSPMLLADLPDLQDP
Chain of Calcium-activated potassium channel subunit alpha-1 (Homo sapiens) + Leucine-rich repeat-containing protein 26 (Homo sapiens) (Q2I0M4 whole entry, looked up, one chain of several): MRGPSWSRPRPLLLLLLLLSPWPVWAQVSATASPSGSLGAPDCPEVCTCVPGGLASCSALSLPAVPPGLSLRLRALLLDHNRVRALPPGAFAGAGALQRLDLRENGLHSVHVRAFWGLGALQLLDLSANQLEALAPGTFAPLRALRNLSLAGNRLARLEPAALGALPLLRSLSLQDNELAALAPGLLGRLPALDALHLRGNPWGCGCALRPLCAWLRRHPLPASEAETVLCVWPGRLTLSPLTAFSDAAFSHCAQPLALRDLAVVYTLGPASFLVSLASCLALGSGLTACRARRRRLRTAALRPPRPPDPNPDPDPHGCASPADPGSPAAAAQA

CCc1ccc(CCOc2ccc(CC3SC(=O)NC3=O)cc2)nc1 (stereo not given)
active: viability ([8]; at 0.000305 µM, OCI-P5x cells, with rucaparib 20 µM, 100% = cells with rucaparib alone) 88.4% | viability ([8]; at 0.000305 µM, OCI-P5x cells, without rucaparib) 95.9% | viability ([8]; at 0.00122 µM, OCI-P5x cells, with rucaparib 20 µM, 100% = cells with rucaparib alone) 97.3%
1.18: normalised cell number [7, 16]
inactive: fluorescence ratio [1] 1.03 | inhibition [2] 0.4% | inhibition [3] 3.75% | fluorescence ratio [4] 0.9 | inhibition [5] 6.81% | mean signal [6] 259 | red/green cell ratio (normalised) [7] 1.07 | viability ([8]; at 0.000305 µM, OCI-C5x cells, with rucaparib 10 µM, 100% = cells with rucaparib alone) 119% | viability ([8]; at 0.000305 µM, OCI-C5x cells, without rucaparib) 118% | viability ([8]; at 0.00122 µM, OCI-C5x cells, with rucaparib 10 µM, 100% = cells with rucaparib alone) 120% | viability ([8]; at 0.00122 µM, OCI-C5x cells, without rucaparib) 116% | viability ([8]; at 0.00122 µM, OCI-P5x cells, without rucaparib) 100% | viability ([8]; at 0.00488 µM, OCI-C5x cells, with rucaparib 10 µM, 100% = cells with rucaparib alone) 108% | viability ([8]; at 0.00488 µM, OCI-C5x cells, without rucaparib) 126% | viability ([8]; at 0.00488 µM, OCI-P5x cells, with rucaparib 20 µM, 100% = cells with rucaparib alone) 102% | viability ([8]; at 0.00488 µM, OCI-P5x cells, without rucaparib) 105% | viability ([8]; at 0.0195 µM, OCI-C5x cells, with rucaparib 10 µM, 100% = cells with rucaparib alone) 120% | viability ([8]; at 0.0195 µM, OCI-C5x cells, without rucaparib) 126% | viability ([8]; at 0.0195 µM, OCI-P5x cells, with rucaparib 20 µM, 100% = cells with rucaparib alone) 105% | viability ([8]; at 0.0195 µM, OCI-P5x cells, without rucaparib) 104% | viability ([8]; at 0.0781 µM, OCI-C5x cells, with rucaparib 10 µM, 100% = cells with rucaparib alone) 124% | viability ([8]; at 0.0781 µM, OCI-C5x cells, without rucaparib) 113% | viability ([8]; at 0.0781 µM, OCI-P5x cells, with rucaparib 20 µM, 100% = cells with rucaparib alone) 101% | viability ([8]; at 0.0781 µM, OCI-P5x cells, without rucaparib) 110% | viability ([8]; at 0.313 µM, OCI-C5x cells, with rucaparib 10 µM, 100% = cells with rucaparib alone) 105% | viability ([8]; at 0.313 µM, OCI-C5x cells, without rucaparib) 115% | viability ([8]; at 0.313 µM, OCI-P5x cells, with rucaparib 20 µM, 100% = cells with rucaparib alone) 103% | viability ([8]; at 0.313 µM, OCI-P5x cells, without rucaparib) 113% | viability ([8]; at 1.25 µM, OCI-C5x cells, with rucaparib 10 µM, 100% = cells with rucaparib alone) 111% | viability ([8]; at 1.25 µM, OCI-C5x cells, without rucaparib) 123% | viability ([8]; at 1.25 µM, OCI-P5x cells, with rucaparib 20 µM, 100% = cells with rucaparib alone) 104% | viability ([8]; at 1.25 µM, OCI-P5x cells, without rucaparib) 118% | viability ([8]; at 5 µM, OCI-C5x cells, with rucaparib 10 µM, 100% = cells with rucaparib alone) 105% | viability ([8]; at 5 µM, OCI-C5x cells, without rucaparib) 123% | viability ([8]; at 5 µM, OCI-P5x cells, with rucaparib 20 µM, 100% = cells with rucaparib alone) 103% | viability ([8]; at 5 µM, OCI-P5x cells, without rucaparib) 111% | remaining NAD [9] 10 nM | luciferase signal [10] 48 AU | z-score [11] 0.365 and 1.53 | log fold change Tl+ flux (F380Y) 0.00439 | log fold change Tl+ flux (F380Y/beta2Delta) 0.0296 | log fold change Tl+ flux [12] 0.0101 | log fold change Tl+ flux (R275C) -0.057 | log fold change Tl+ flux (R275C/beta1) -0.028 | log fold change Tl+ flux (R275C/beta2Delta) -0.0196
1.27: normalised cell number [7, 17]

CCCCC(=O)N(Cc1ccc(-c2ccccc2-c2nn[nH]n2)cc1)[C@H](C(=O)O)C(C)C
0.0466 and -1.21: z-score [15, 19]
1.14: normalised cell number [7, 16]
1.3: normalised cell number [7, 17]
89.7% and 98.7% and 73.8%: viability [13]
8430 and 12500: cell count ([14]; measured here: total cells without miR-34 induction)
inactive: parasite load remaining [13] 147% and 47.5% and 92.3% | fluorescence ratio [1] 1.07 | inhibition [2] 4.36% | inhibition [3] 4.52% | fluorescence ratio [4] 1.05 | inhibition [5] -2.51% | mean signal [6] 250 | red/green cell ratio (normalised) [7] 1.14 | fold change ([14]; stronger effect = lower value, cell number ratio, induced over uninduced) 0.954 and 0.853 | z-score [15, 18] 0.123 and -0.397 | remaining NAD [9] 10 nM | luciferase signal [10] 56 AU | log fold change Tl+ flux (F380Y) 0.0751 | log fold change Tl+ flux (F380Y/beta2Delta) 0.0113 | log fold change Tl+ flux [12] 0.0422 | log fold change Tl+ flux (R275C) -0.0315 | log fold change Tl+ flux (R275C/beta1) 0.0112 | log fold change Tl+ flux (R275C/beta2Delta) 0.014
0.477 and 2.43: fold change ([14]; measured here: relative caspase fold change +Dox/-Dox)
8040 and 10600: cell count ([14]; measured here: total cells with miR-34 induction, stronger effect = lower value)

CS(=O)(=O)c1ccc(C2=C(c3ccccc3)C(=O)OC2)cc1
-0.00526 and -0.204 and -0.438: z-score [15, 19]
0.92: normalised cell number [7, 17]
0.93: normalised cell number [7, 16]
inactive: fluorescence ratio [1] 1.03 | inhibition [2] 3.56% | inhibition [3] 1.44% | fluorescence ratio [4] 0.97 | inhibition [5] -26.3% | mean signal [6] 215 | red/green cell ratio (normalised) [7] 0.98 | z-score [15, 18] -0.068 and 0.18 and -0.373 | remaining NAD [9] 10 nM | luciferase signal [10] 192 AU | z-score [11] 0.26 and 0.525 | log fold change Tl+ flux (F380Y) 0.0227 | log fold change Tl+ flux (F380Y/beta2Delta) 0.00326 | log fold change Tl+ flux [12] 0.022 | log fold change Tl+ flux (R275C) -0.068 | log fold change Tl+ flux (R275C/beta1) 0.023 | log fold change Tl+ flux (R275C/beta2Delta) 0.00437
